Assay outcomes: PubChem BioAssay, The Scripps Research Institute Molecular Screening Center
Hits are enriched below; roughly 1.6% of the tested compounds scored in any of these assays.
HTR5A ag: activates human HTR5A in OPRM1-OPRD1 agonist counter-screen; HTR5A agonist assay, luminescence, cell-based; 340,000 tested, 0.61% active; P47898; AID 504692; activation, % at 9.3 µM; in the data active means activation mostly above about 9.5%, no sharp cut-off; inactive means mostly below about 7.6%
OPRM1-OPRD1 inv: mu-delta opioid heterodimer inverse agonism. P35372+P41143. cell-based MOR-DOR heterodimer luminescence. inhibition, % at 9.3 µM. 340,000 tested, 0.21% active; in the data active means inhibition above about 22%, passing the limit was not always enough
Target sequence (P35372 whole entry, looked up): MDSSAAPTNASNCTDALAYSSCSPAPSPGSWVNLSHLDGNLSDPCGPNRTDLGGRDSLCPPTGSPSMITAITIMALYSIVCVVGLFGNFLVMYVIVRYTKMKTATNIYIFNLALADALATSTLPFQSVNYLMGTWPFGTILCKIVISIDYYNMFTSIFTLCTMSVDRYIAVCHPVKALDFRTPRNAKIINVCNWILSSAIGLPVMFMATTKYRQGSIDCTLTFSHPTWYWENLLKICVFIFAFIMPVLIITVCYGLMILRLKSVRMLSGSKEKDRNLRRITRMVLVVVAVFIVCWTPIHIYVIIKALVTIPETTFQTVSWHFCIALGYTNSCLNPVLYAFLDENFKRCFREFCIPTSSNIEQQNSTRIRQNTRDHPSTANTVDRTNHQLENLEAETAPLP
Target sequence (P41143 whole entry, looked up): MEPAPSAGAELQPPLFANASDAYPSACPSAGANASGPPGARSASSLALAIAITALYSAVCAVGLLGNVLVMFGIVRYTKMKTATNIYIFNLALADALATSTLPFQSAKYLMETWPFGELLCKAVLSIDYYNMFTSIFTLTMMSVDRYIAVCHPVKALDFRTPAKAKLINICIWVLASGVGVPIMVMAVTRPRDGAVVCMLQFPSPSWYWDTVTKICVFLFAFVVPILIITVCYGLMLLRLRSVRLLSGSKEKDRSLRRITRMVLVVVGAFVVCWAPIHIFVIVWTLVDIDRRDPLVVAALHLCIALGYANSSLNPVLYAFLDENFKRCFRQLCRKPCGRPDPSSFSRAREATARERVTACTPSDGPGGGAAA
HTR5A inv ctr: counter-screen for OPRM1-OPRD1 inverse agonists: human HTR5A inverse agonism. HTR5A cell line, luminescence. inhibition, % at 9.3 µM. 340,000 tested, 0.083% active. AID 504634; in the data active means inhibition mostly above about 23%, no sharp cut-off; inactive means mostly below about 18%
MOR-DOR ag: agonists of human mu-delta opioid receptor heterodimerization; 340,000 tested, 0.3% active; activation, % at 9.3 µM; cells, OPRM1-OPRD1 heterodimerization, luminescence; in the data active means activation above about 18%
HTR2A ag: agonists of mouse serotonin 5-HT2A receptor (HTR2A). P35363. CHO-K1 mHTR2A beta-arrestin complementation, luminescence; percent of 30 µM serotonin response. activation, % at 7.6 µM. 360,000 tested, 0.66% active. AID 624169;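 active means activation above a run cutoff, the mean activation of all tested compounds plus 3 SD, cut at about 14% in these data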
OPRM1-D1 inv cf: confirmation of human OPRM1-OPRD1 heterodimerization inverse agonists; cells expressing OPRM1/OPRD1 heterodimer, luminescence; shares compounds with OPRM1-OPRD1 inv; inhibition, % at 9.3 µM; 580 tested, 20% active; in the data active means inhibition above about 32%
HTR5A inv ctr2: inverse agonist of human HTR5A in OPRM1-OPRD1 counter-screen. shares compounds with OPRM1-OPRD1 inv. HTR5A-expressing cells, luminescence, inverse agonism. inhibition, % at 9.3 µM. 580 tested, under 10 active. AID 504914; call rule not given here
A number is an active result; - = inactive; . = no result given.

SMILES	HTR5A ag	OPRM1-OPRD1 inv	HTR5A inv ctr	MOR-DOR ag	HTR2A ag	OPRM1-D1 inv cf	HTR5A inv ctr2
N#CCCNS(=O)(=O)c1ccc(C(=O)OCCCOC(=O)c2ccc(S(=O)(=O)NCCC#N)cc2)cc1	-	-	-	-	-	.	.
CCCCCCCCN1C(=O)[C@H](CC(=O)NCc2cccc(C(F)(F)F)c2)C[C@@]2(C(=O)OCC)CCC=C12	.	.	.	.	-	.	.
COc1ccc(-c2nc3ncccn3c2Nc2ccc3c(c2)OCCO3)cc1	-	-	-	-	-	.	.
O=C(NCc1ccc2c(c1)OCO2)c1nc(S(=O)(=O)Cc2ccccc2)ncc1Cl	-	-	-	-	-	.	.
Cc1ccc(NNC(=O)c2ccno2)cc1Cl	-	52.2	-	-	-	-	-
COc1ccc(C(c2nnnn2C(C)(C)C)N2CCN(c3nc4ccccc4s3)CC2)cc1OC (stereo not drawn)	-	-	-	-	-	.	.
Cc1ccc(C(=O)NNC(=S)NC(=O)c2ccco2)cc1	-	-	-	-	-	.	.
COc1ccc(N2CCN(C(=O)CCCOc3cc(=O)n(C)c4ccccc34)CC2)cc1	-	34	-	-	-	-	-
O=C(CC1(O)C(=O)Nc2cc(Cl)cc(Cl)c21)c1ccncc1 (stereo not drawn)	-	29	-	-	-	-	-
O=C(CNc1ccccc1C(=O)O)c1ccccc1	-	71	-	-	-	-	-
COc1ccc(NC(=S)Nn2cnnc2)c(OC)c1	-	-	-	-	-	.	.
CCOc1ccccc1NC(=O)C1CCCN(S(=O)(=O)c2ccc3c(c2)CCCN3C(C)=O)C1 (stereo not drawn)	.	.	.	.	-	.	.
Oc1[nH]c2ccccc2c1N=Nc1ccccc1Cl	-	-	-	-	-	.	.
Cc1ccc(Cl)c2c1NC(=O)C2(O)CC(=O)c1ccc(Br)cc1 (stereo not drawn)	-	30	-	-	-	-	-
Cc1cc(C)c2cc(N)c(Cl)nc2n1	.	.	.	.	-	.	.
O=C(NCc1ccc2c(c1)OCO2)c1nc(S(=O)(=O)Cc2ccccc2F)ncc1Cl	-	32.0	-	-	-	-	-
O=C(O)c1cccc(CN2C(=O)c3ccccc3C2=O)c1	-	-	-	-	-	.	.
CSC1=NC=C(C#N)C2=NC(c3c(Cl)cccc3Cl)NN12 (stereo not drawn)	.	.	.	.	-	.	.
Cc1ccc2c(c1)C(=O)C(=O)N2CC(=O)Nc1ccc(N2CCOCC2)cc1	-	31.8	-	-	-	36.7	-
COc1cc(-n2nc(C)c3c2OC(N)=C(C#N)C3c2ccccc2)c(Cl)c(Br)c1O (stereo not drawn)	-	34.2	-	-	-	-	-
CN(C)c1ccc(CC(=O)c2nc3ccccc3s2)cc1	-	24	-	-	-	-	-
Cc1ccc(OCCN2C(=O)C(=O)c3cccc(C)c32)cc1	-	42.3	-	-	-	-	-
Cn1cc(/C=C2\SC(=O)NC2=S)c2ccccc21	-	28.1	-	-	-	-	-
COC(=O)c1ccc(C)c(-n2c(=O)n(Cc3ccccc3)c(=O)c3[nH]cnc32)c1	-	52	-	-	-	-	-
O=C(COC(=O)c1ccc(CO)cc1)c1ccc(S(=O)(=O)N2CCCCC2)cc1	-	38.4	-	-	-	-	-
SMILES	HTR5A ag	OPRM1-OPRD1 inv	HTR5A inv ctr	MOR-DOR ag	HTR2A ag	OPRM1-D1 inv cf	HTR5A inv ctr2
COc1ccc2c(c1)C(=O)C(=O)N2	-	63.0	30.9	-	-	-	-
COc1cc(OC)c(NS(=O)(=O)c2c(C)[nH]c(=O)[nH]c2=O)cc1Cl	-	-	-	-	-	.	.
COc1ccc(N2CCN(C(=O)C(Cc3ccccc3)n3cccc3)CC2)cc1 (stereo not drawn)	-	-	-	-	-	.	.
Cc1ccc(CNCC(O)(c2ccccc2)c2ccc(Cl)cc2)cc1 (stereo not drawn)	-	-	-	-	-	.	.
CC1CCCN(c2ccc(/C=C(\C#N)c3nn(-c4ccccc4)c(N)c3C#N)cc2[N+](=O)[O-])C1 (stereo not drawn)	-	29.4	-	-	-	-	-
CCCNC(=O)COc1coc(CN2CCN(c3ccc(F)cc3)CC2)cc1=O	-	-	-	-	-	.	.
CCC(=O)OCCNc1cc(Sc2nccn2C)c2nonc2c1[N+](=O)[O-]	-	41.5	-	-	-	-	-
CCCCN1C(=O)C(CC(=O)NC2CCCC2)CC(C(=O)N2CCCCCC2)=C1C (stereo not drawn)	.	.	.	.	-	.	.
Cc1ccc(S(=O)(=O)/N=C2\C=C(Nc3ccc(O)cc3)C(=O)c3ccccc32)cc1	-	-	-	-	-	.	.
Cc1ccc2c(c1)C(=O)C(=O)N2Cc1ccc(F)cc1	-	38.8	-	-	-	-	-
NC(=O)c1ccccc1NCC(=O)c1ccc(Cl)cc1	-	46	-	-	-	-	-
CCOC(=O)CN1C(=O)C(=O)c2cccc(C)c21	-	75.4	-	-	-	-	-
O=C(NNC(=S)NCC1CCCO1)c1cc(Br)ccc1Cl (stereo not drawn)	-	33	-	-	-	-	-
COc1ccc(NC(=O)[C@@H](NS(=O)(=O)c2cccc(Cl)c2)C(C)C)cc1S(=O)(=O)N1CCOCC1	-	-	-	-	-	.	.
COc1ccc2c(c1)C(=O)C(=O)N2CC1COc2ccccc2O1 (stereo not drawn)	-	38	-	-	-	-	-
CCCCC(=O)NC(=S)Nc1nnn(CCC)n1	-	37	-	-	-	-	-
Cn1c(=O)c2c(=O)cc(N)[nH]c2n(C)c1=O	-	-	-	-	-	.	.
Cc1ccc(NNC(=O)c2ccno2)cc1C	-	60.9	-	-	-	-	-
COc1ccc(-c2nc(NC(=O)CSc3nnc(C)s3)ns2)cc1	-	-	-	-	-	.	.
O=C(/C=C/c1ccccc1)NNc1ccc(Cl)cc1	-	30.9	-	-	-	-	-
CCOCCCNC(=O)/C(C#N)=C/c1cc(OC)c(O)c([N+](=O)[O-])c1	-	29.8	-	-	-	-	-
CC(C)(Oc1ccc(F)cc1)C(=O)OCC(=O)c1ccc(S(C)(=O)=O)cc1	-	58.4	-	-	-	-	-
ON1C(c2ccccc2C(F)(F)F)N(O)[C@H]2CCCC[C@H]21 (stereo partly drawn)	-	41.0	-	-	-	-	-
COc1ccc(C[C@@H]2OC3(C=CC(=O)C=C3)O[C@H]2Cc2ccc(OC)cc2)cc1	-	39	-	-	-	-	-
O=C1NC2(CCCCC2)C(=O)N1c1cccc(Cl)c1	-	-	-	-	-	.	.
CCOc1ccc2nc(-c3cc(NC(C)=O)ccc3O)sc2c1	-	27.0	-	-	-	-	-
CC1CN(c2ccccc2)NC1=O (stereo not drawn)	-	48	-	-	-	-	-
CSCCC(NC(=O)c1cc([N+](=O)[O-])ccc1Cl)C(=O)O (stereo not drawn)	-	-	-	-	-	.	.
CCCC(=O)OCCNc1cc(Sc2nc3ccccc3[nH]2)c2nonc2c1[N+](=O)[O-]	-	34.7	-	-	-	-	-
O=S(=O)(c1ccccc1C(F)(F)F)N1CCN(S(=O)(=O)c2ccccc2C(F)(F)F)CC1	-	-	-	-	-	.	.
